According to PubChem BioAssay (NCATS):
Records with an inconclusive call do not appear. Calls of active or inactive are those of the source. Unless noted, calls come from the whole dose curve; as a rule, active = well fitted curve in the direction sought with a large enough effect; inconclusive = small, poorly fitted or top-dose-only effect, or another doubt; inactive = no such curve, though single readings can be large; an effect the other way counts as inactive or inconclusive.

Key:
[1] = biological target: Lysosomal acid glucosylceramidase (Homo sapiens) (UniProt P04062); assay: Glucocerebrosidase-p2 (AID 348; in the data active = potency below about 10 µM; note: potency is the fitted concentration of half-maximal effect); settings: purified GBA, blue fluorogenic substrate, 40 min
Outline: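 Compounds titrated from 0.6 nM upwards against 0.2 nM enzyme in pH 5.9 citric acid/KH2PO4, taurocholate, tween-20; blue fluorogenic substrate 80 uM, 40 min room temperature, stopped and read Ex 365/Em 440 for AC50.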

[2] = biological target: Glucocorticoid receptor (Homo sapiens) (UniProt P04150); assay: GR-GFP Redistribution (AID 450;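 active = compounds whose dose series gives a full or clear partial fitted curve of increased nuclear translocation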; note: potency is the fitted concentration of half-maximal effect); settings: U2OS GR-GFP nuclear translocation, laser cytometry, 2 h
[3] = biological target: Glucocorticoid receptor (Homo sapiens) (UniProt P04150); assay: GR-EFC Redistribution (AID 451; calls by dose curve; note: potency is the fitted concentration of half-maximal effect); settings: CHO-K1 GR-EFC translocation, beta-gal luminescence, 2 h
Outline: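 CHO-K1 cells expressing nuclear EA and GR-ED fragments of b-gal; compounds titrated up to 46 uM final, 2 h at 37 C. GR nuclear translocation read as complemented b-gal luminescence after 1 h RT detection.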

[4] = biological target: Mitogen-activated protein kinase 10 (Mus musculus) (UniProt Q61831); assay: JNK3 AlphaScreen Assay (AID 530; active = well fitted curve in either direction with a large enough effect, not every such curve was filed as active;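 note: kinase came from lysate of stimulated human HepG2 cells; signal reports phosphorylation of biotinylated GST-cJun 1-79 at Ser73 with 10 µM ATP; % is set by controls: 0 for no effect and ±100 for the full control effect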); settings: JNK3 lysate, c-Jun phosphorylation; series mostly up to 57.1 µM
Outline: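 qHTS format: compounds tested as titrations against IL-1beta/TNF-alpha-activated HepG2 lysate JNK3 with biotin-GST-cJun substrate and 10 uM ATP at room temperature. Loss of anti-phospho-cJun AlphaScreen signal indicates inhibition.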

[5] = biological target: Cytochrome P450 3A4 (Homo sapiens) (UniProt P08684); assay: qHTS Assay for Activators of Cytochrome P450 3A4 (AID 885); settings: recombinant CYP3A4, Luciferin-PPXE luminescence, 60 min; series mostly up to 57.1 µM; note: nearly all actives have a fitted effect of over 65% in size
Outline: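 20nM CYP3A4 + 25uM Luciferin-PPXE (=KM), 200mM KPO4; cpd 10 min RT; NADPH regen, 60 min RT; stop w/ detection buffer, 20 min; luminescence. Normalized to 57 uM ketoconazole.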

[6] = qHTS Assay for Lipid Storage Modulators (AID 1519; calls by dose curve); settings: Drosophila S3 cells, BODIPY lipid droplet/cell ratio, laser cytometry, cells loaded with oleic acid
Outline: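 Cells seeded at 5,000 per well were treated with compounds over a concentration series and loaded with oleic acid (400 uM, as added). Lipid droplet fluorescence (488 nm excitation, 500-530 nm channel) was read by laser-scanning cytometry and normalized to 20 uM Triacsin C.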

[7] = Primary qHTS for small molecule stabilizers of the endoplasmic reticulum resident proteome: Secreted ER Calcium Modulated Protein (SERCaMP) assay (AID 1508630); settings: SH-SY5Y GLuc-SERCaMP (Gaussia luciferase released on ER calcium loss) secretion, thapsigargin, luminescence; series mostly up to 38.4 µM; note: % is set by controls: 0 for no effect and ±100 for the full control effect
Outline: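 GLuc-SERCaMP-expressing SH-SY5Y cells, pretreated 16 h with compound, are challenged with thapsigargin to empty ER calcium stores; after 4 h, coelenterazine is added directly to the medium and luminescence is imaged.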

[8] = biological target: Rap guanine nucleotide exchange factor 3 (Homo sapiens) (UniProt O95398); assay: Confirmatory qHTS for agonist of cAMP-regulated guanine nucleotide exchange factor 3 (EPAC1) (AID 1645881); settings: EPAC1 Rap1B BODIPY-GDP exchange fluorescence, 100% = cAMP control response; series mostly up to 154 µM;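 note: EPAC1 catalysed release of BODIPY-GDP from Rap1B seen as fluorescence loss; nearly all actives have a fitted effect of over 75% in size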
[9] = biological target: Rap guanine nucleotide exchange factor 4 (Homo sapiens) (UniProt Q8WZA2); assay: Confirmatory qHTS for antagonist of cAMP-regulated guanine nucleotide exchange factor 4 (EPAC2) (AID 1645885); settings: EPAC2 Rap1B-BODIPY-GDP exchange fluorescence, biochemical; series mostly up to 114 µM; note: nearly all actives have a fitted effect of over 25% in size; note: potency is the fitted concentration of half-maximal effect
[10] = AP1 Signaling Pathway (AID 357; active = well fitted curve in either direction with a large enough effect, not every such curve was filed as active;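 note: ME-180 reporter cells stimulated with EGF at its EC50 level; % is set by controls: 0 for no effect and ±100 for the full control effect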); settings: ME-180 AP-1-bla reporter, EGF-induced, beta-lactamase ratio, 5 h; at 7.69 µM (top of the series) unless noted
Outline: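 Cells are seeded overnight, exposed to compound titrations and an EC50 level of EGF for 5 hours at 37 °C, then loaded with CCF4 dye for 2.5 hours. Beta-lactamase activity under the AP-1 element is read as a blue/green ratio.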

[11] = biological target: Cytochrome P450 1A2 (Homo sapiens) (UniProt P05177); assay: p450-cyp1a2 (AID 410; calls by dose curve; note: potency is the fitted concentration of half-maximal effect;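 for activity change, negative = inhibition: -100% = full effect of reference inhibitor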); settings: recombinant CYP1A2, luciferin-ME demethylation, luminescence; series mostly up to 57 µM
Outline: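 Inhibition was calculated relative to 57 uM furafylline (full inhibition). The reaction used human CYP1A2 at 20nM with Luciferin-ME at its Km, 100uM, driven by an NADPH-regenerating system for 60 min at room temperature.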

[12] = Stat Signaling Pathway (AID 446; active = well fitted curve in either direction with a large enough effect, not every such curve was filed as active;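 note: ME-180 cervical cancer cells given 40 pM IL-6 alongside compound; SIE-controlled beta-lactamase reporter measured as 460/530 nm FRET emission ratio; % is set by controls: 0 for no effect and ±100 for the full control effect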); settings: ME-180 SIE beta-lactamase reporter, IL-6 stimulated, 5 h; at 7.69 µM (top of the series) unless noted
Outline: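 ME-180 SIE-bla cells; overnight plating; cpd + IL-6 40 pM, 5 h, 37 C; LiveBLAzer 2.5 h RT; 460/530 nm emission ratio. Normalized to 300 pM IL-6 and 125 nM JAK inhibitor controls.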

[13] = biological target: Dual specificity protein kinase CLK4 (Homo sapiens) (UniProt Q9HAZ1); assay: qHTS Assay for Inhibitors of CDC-like Kinase 4 (Kinase-Glo Assay) (AID 1770); settings: recombinant Clk4, Kinase-Glo ATP depletion luminescence; series mostly up to 66.7 µM; note: % is set by controls: 0 for no effect and ±100 for the full control effect; nearly all actives have a fitted effect of over 65% in size
Outline: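 Clk4 25 nM, RS peptide 100 uM, ATP 1 uM, pH 7.5 Tris, 10 mM MgCl2, 2.5 mM DTT; 4.5 h RT; ATP depletion read by Kinase-Glo luminescence.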

[14] = biological target: Dual specificity protein kinase CLK4 (Homo sapiens) (UniProt Q9HAZ1); assay: qHTS Assay for Inhibitors of CDC-like Kinase 4 (ADP-Glo Assay) (AID 1771); settings: recombinant CLK4, ADP-Glo luminescence; series mostly up to 80 µM; note: % is set by controls: 0 for no effect and ±100 for the full control effect; nearly all actives have a fitted effect of over 70% in size
Outline: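 Kinase reaction: Clk4 at 25 nM, RS repeat peptide substrate at 100 uM, ATP at 1 uM, 1 hr, room temperature. Product ADP detected as luciferase signal via ADP-Glo.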

[15] = biological target: Dual specificity protein kinase CLK4 (Homo sapiens) (UniProt Q9HAZ1); assay: qHTS Assay for Inhibitors of CDC-like Kinase 4 (ADP-FP Assay) (AID 1795); settings: Transcreener ADP fluorescence polarization; series mostly up to 50 µM;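 note: recombinant human CLK4 phosphorylating RS repeat peptide at 1 µM ATP; % is set by controls: 0 for no effect and ±100 for the full control effect; nearly all actives have a fitted effect of over 60% in size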
Outline: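 Kinase activity was followed as ADP output, converted from fluorescence polarization with a calibration curve. Reactions ran one hour at low ATP (1 uM) with RS peptide substrate.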

[16] = biological target: Ubiquitin carboxyl-terminal hydrolase 1 (Homo sapiens) (UniProt O94782); assay: Inhibitors of USP1/UAF1: Pilot qHTS (AID 504865); settings: purified USP1/UAF1, Ub-rhodamine cleavage fluorescence; series mostly up to 54.9 µM; note: nearly all actives have a fitted effect of over 35% in size; note: potency is the fitted concentration of half-maximal effect
Outline: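 Enzyme-free wells gave the negative control, while test wells held 1nM USP1/UAF1 preincubated with compound for 15 min at room temperature. Ub-Rho at 150nM final started the reaction, and fluorescence at 480/540 nm was recorded kinetically.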

[17] = biological target: Rap guanine nucleotide exchange factor 4 (Homo sapiens) (UniProt Q8WZA2); assay: Confirmatory qHTS for agonist of cAMP-regulated guanine nucleotide exchange factor 4 (EPAC2) (AID 1645884); settings: EPAC2 GEF activity, Rap1B-BODIPY-GDP fluorescence, percent relative to cAMP agonist control; series mostly up to 154 µM;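 note: nucleotide exchange releases bodipy-GDP from Rap1 and this lowers its fluorescence; % is set by controls: 0 for no effect and ±100 for the full control effect; nearly all actives have a fitted effect of over 65% in size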
[18] = NFAT Signaling Pathway (AID 444; active = well fitted curve in either direction with a large enough effect, not every such curve was filed as active); settings: Jurkat NFAT-bla M1, carbachol, beta-lactamase ratio, 5 h
Outline: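 Jurkat cells with NFAT-driven β-lactamase reporter and co-expressed M1 receptor, stimulated with carbachol (final 1 uM, ~EC50), compound titration, 5 h at 37 °C. CCF4 loaded 1 h at RT; 460/530 nm ratio gave %activity and AC50.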

[19] = biological target: 3',5'-cyclic-AMP phosphodiesterase 4B (Homo sapiens) (UniProt Q07343); assay: qHTS Assay for Inhibitors of PDE-IV (AID 607; active = well fitted activation curve with a large enough effect in the main read-out, with a control signal flat, not every such curve was filed as active; note: % of control where 0% means no effect); settings: HEK293 ACTOne CNG channel cells, membrane potential fluorescence; series mostly up to 22.9 µM
Outline: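 ACTOne HEK293 cells carry a modified cAMP-gated CNG channel and express endogenous PDE4; plated 1000 cells/well, compounds up to 22.9 uM final. Membrane-potential dye fluorescence (ex 535/em 590) was read; parental cells received 10 uM forskolin + 100 uM RO 20-1724.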

[20] = measured here: cell count channel max response
[21] = measured here: lipid channel max response
[22] = at 7.69 µM (top of the series) unless noted

Chain of Lysosomal acid glucosylceramidase (Homo sapiens) (P04062 whole entry, looked up): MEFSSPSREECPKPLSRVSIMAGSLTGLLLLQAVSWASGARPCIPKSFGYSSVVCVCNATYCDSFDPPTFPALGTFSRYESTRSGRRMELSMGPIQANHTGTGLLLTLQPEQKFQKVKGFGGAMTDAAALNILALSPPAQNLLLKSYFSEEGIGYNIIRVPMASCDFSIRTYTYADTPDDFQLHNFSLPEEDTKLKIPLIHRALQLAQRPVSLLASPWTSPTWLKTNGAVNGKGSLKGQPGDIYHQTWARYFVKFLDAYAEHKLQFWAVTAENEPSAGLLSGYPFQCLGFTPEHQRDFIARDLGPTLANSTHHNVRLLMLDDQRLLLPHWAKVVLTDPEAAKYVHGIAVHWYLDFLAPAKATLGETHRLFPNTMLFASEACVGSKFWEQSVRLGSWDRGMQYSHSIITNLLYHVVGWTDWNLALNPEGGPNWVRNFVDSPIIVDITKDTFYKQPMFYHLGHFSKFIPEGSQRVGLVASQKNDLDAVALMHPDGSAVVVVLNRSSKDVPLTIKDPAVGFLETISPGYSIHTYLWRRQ
Chain of Cytochrome P450 3A4 (Homo sapiens) (P08684 whole entry, looked up): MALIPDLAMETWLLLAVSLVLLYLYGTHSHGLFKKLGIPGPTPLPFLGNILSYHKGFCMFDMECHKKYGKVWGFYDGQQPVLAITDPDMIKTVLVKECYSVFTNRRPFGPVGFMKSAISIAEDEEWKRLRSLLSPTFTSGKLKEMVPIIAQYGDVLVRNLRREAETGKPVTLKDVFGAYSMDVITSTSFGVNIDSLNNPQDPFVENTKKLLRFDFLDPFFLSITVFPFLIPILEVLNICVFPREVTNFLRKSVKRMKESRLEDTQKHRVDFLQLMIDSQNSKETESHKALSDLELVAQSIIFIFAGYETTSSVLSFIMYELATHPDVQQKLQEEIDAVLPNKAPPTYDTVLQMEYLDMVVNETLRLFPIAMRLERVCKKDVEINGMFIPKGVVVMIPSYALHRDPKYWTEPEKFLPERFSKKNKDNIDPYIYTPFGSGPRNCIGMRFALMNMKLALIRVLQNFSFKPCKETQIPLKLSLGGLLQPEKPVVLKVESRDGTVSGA
Chain of Dual specificity protein kinase CLK4 (Homo sapiens) (Q9HAZ1 whole entry, looked up): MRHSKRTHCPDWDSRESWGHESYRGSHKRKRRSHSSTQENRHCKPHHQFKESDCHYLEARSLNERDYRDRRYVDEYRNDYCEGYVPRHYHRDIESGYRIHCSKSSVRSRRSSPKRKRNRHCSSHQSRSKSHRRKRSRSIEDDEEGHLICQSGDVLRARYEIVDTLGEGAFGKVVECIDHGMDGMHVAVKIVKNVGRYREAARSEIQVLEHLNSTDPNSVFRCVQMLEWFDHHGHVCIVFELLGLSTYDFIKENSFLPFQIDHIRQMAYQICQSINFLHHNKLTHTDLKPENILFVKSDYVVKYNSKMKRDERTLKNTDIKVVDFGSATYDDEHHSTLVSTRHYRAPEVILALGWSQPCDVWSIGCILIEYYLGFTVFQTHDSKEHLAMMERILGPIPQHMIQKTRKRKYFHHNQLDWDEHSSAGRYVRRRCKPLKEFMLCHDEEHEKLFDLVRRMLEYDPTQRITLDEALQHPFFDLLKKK
Chain of Glucocorticoid receptor (Homo sapiens) (P04150 whole entry, looked up, the tested form may be a part): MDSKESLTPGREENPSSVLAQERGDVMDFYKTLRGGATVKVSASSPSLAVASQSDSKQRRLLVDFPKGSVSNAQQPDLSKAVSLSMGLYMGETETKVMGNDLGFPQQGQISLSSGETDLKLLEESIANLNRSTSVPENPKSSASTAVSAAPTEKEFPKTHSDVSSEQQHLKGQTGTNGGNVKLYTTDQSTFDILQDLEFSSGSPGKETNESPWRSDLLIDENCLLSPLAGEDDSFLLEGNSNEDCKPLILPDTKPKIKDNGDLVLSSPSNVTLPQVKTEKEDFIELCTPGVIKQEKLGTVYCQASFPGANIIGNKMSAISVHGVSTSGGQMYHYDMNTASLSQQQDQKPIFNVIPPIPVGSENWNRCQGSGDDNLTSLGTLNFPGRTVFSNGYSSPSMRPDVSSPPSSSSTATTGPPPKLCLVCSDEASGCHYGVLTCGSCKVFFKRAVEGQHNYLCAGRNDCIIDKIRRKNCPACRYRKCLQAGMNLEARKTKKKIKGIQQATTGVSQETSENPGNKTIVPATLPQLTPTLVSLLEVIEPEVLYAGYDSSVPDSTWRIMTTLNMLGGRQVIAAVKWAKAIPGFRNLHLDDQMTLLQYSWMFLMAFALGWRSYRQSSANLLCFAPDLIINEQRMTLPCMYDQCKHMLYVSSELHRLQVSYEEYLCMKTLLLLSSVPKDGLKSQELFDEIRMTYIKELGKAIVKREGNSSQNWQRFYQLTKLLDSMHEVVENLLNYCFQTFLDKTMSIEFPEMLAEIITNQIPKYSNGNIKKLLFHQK
Chain of Cytochrome P450 1A2 (Homo sapiens) (P05177 whole entry, looked up): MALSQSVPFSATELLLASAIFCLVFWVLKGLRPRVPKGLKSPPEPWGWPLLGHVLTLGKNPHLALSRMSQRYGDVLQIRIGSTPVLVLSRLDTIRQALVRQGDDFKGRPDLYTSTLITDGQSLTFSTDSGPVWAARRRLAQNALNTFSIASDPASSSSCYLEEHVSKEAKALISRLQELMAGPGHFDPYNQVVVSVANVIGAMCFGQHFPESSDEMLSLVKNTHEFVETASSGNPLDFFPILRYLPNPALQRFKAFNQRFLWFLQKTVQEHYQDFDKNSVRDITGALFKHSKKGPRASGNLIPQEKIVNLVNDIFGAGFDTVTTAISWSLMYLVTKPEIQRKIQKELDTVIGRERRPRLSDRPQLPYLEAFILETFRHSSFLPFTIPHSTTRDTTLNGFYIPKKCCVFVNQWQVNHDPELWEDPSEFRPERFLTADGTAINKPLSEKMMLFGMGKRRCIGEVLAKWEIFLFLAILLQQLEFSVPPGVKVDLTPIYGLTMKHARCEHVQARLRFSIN
Chain of Ubiquitin carboxyl-terminal hydrolase 1 (Homo sapiens) (O94782 whole entry, looked up): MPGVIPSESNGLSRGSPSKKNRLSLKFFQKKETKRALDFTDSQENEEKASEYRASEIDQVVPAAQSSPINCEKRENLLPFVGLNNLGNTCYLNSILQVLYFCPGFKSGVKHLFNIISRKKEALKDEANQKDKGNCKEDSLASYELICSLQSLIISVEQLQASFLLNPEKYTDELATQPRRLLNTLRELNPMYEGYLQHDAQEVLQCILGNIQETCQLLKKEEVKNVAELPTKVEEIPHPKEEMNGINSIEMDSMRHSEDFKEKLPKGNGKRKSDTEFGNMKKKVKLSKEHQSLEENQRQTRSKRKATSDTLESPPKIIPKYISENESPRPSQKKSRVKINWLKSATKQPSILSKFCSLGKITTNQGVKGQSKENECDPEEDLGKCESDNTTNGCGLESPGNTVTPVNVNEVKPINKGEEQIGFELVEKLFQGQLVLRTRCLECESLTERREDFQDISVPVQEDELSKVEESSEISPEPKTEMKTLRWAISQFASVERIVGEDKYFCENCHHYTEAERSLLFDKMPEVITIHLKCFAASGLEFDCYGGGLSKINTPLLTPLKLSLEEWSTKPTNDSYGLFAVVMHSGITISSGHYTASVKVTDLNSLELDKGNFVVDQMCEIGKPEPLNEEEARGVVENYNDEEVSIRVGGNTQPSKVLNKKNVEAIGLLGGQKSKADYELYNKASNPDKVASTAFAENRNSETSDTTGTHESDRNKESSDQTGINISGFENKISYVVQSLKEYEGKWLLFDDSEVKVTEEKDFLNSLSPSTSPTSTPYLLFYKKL
Chain of 3',5'-cyclic-AMP phosphodiesterase 4B (Homo sapiens) (Q07343 whole entry, looked up): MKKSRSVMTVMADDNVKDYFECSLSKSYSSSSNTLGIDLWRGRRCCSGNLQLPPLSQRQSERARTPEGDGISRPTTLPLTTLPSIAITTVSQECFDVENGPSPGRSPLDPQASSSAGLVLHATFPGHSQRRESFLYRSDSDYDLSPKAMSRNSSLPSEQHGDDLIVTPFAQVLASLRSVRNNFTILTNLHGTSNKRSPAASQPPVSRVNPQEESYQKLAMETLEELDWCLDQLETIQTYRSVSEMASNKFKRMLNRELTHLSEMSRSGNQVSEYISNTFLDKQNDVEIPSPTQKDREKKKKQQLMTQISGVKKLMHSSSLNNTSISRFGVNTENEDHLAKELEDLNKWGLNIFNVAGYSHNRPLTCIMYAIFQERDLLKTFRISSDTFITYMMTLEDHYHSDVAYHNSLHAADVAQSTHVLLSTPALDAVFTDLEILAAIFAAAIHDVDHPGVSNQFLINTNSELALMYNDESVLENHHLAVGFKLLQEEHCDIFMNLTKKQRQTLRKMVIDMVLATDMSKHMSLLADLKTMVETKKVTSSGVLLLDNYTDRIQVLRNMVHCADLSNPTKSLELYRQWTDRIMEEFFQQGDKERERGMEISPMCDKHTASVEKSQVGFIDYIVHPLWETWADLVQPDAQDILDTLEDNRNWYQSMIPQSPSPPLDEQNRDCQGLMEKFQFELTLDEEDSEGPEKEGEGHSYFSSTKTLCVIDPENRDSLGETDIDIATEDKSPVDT

O=c1c(-c2cc(F)cc(F)c2)nc2cnc(N3CCNCC3)nc2n1Cc1cccs1
-33.5%: max response [6, 21]
active: Potency [9] 55.5 µM
inactive: Potency [1] > 11.4 µM | Potency [2] > 9.22 µM | Potency [3] > 46 µM | outcome [4] | Potency [5] | activity change, negative = inhibition ([6]; at 57.5 µM (top of the series)) -29.8% | Potency [7] | outcome [8]
-11.3%: max response [6, 20]

Cc1cccc(CNc2nc(-c3ccc4c(c3)OCO4)nc3ccccc23)c1
-19.2%: max response [6, 20]
active: Potency [11] 0.631 µM
-24.8%: max response [6, 21]
inactive: Potency [1] > 11.4 µM | activity change, negative = inhibition [10] -27.3% | activity, negative = inhibition [12] -19.3% | Potency [2] > 46 µM | Potency [3] > 46 µM | outcome [4] | Potency [5] | activity change, negative = inhibition ([6]; at 57.5 µM (top of the series)) -7.8% | Potency [13] | Potency [14] | Potency [15] | Potency [16] | Potency [7] | outcome [8] | outcome [17]

O=C(Nc1ccccc1)N1CCCC2(CCN(C(=O)c3cc(C(F)(F)F)cc(C(F)(F)F)c3)CC2)C1
17.1%: max response [6, 21]
active: Potency [11] 31.6 µM | Potency [9] 44.1 µM
16.6%: max response [6, 20]
inactive: Potency [1] > 11.4 µM | activity change, negative = inhibition [10] -28.2% | activity change, negative = inhibition [18, 22] 19.5% | activity, negative = inhibition [12] -14.9% | Potency [3] > 46 µM | outcome [4] | Potency [5] | activity change, negative = inhibition ([6]; at 57.5 µM (top of the series)) -0.939% | Potency [7] | outcome [8] | outcome [17]

COc1ncc2nc(-c3ccccc3)c(=O)n(-c3ccccc3)c2n1
inactive: Potency [1] > 11.4 µM | activity change, negative = inhibition [10] -21.5% | activity change, negative = inhibition [18, 22] 3.29% | activity, negative = inhibition [12] -8.81% | Potency [2] > 9.22 µM | Potency [3] > 46 µM | outcome [4] | activity change, negative = inhibition ([6]; at 57.5 µM (top of the series)) 3.9% | Potency [13] | Potency [14] | Potency [15] | Potency [16] | Potency [7]
11.5%: max response [6, 21]
active: Potency [11] 2 µM
10.3%: max response [6, 20]

COc1cc(O)c2c(=O)cc(C)oc2c1CC=C(C)C
11.5%: max response [6, 21]
inactive: Potency [5] | activity change, negative = inhibition ([6]; at 57.5 µM (top of the series)) 15% | Potency [7] | outcome [8] | outcome [17]
7.83%: max response [6, 20]
active: Potency [9] 22.1 µM

O=C(c1cccc(F)c1)N1CCC2(CCN(Cc3cc(C(F)(F)F)cc(C(F)(F)F)c3)CC2)CC1
10.5%: max response [6, 20]
inactive: Potency [1] > 11.4 µM | Potency [11] | activity, negative = inhibition [12] 9.15% | Potency [3] > 46 µM | outcome [4] | Potency [19] | activity change, negative = inhibition ([6]; at 57.5 µM (top of the series)) 1.43% | Potency [7] | outcome [8] | outcome [17]
12.9%: max response [6, 21]
active: Potency [9] 39.3 µM

N#Cc1cccc(-c2nc3cnc(N4CCOCC4)nc3n(C[C@H]3CCCO3)c2=O)c1
11.4%: max response [6, 21]
active: Potency [11] 0.794 µM
inactive: Potency [1] > 11.4 µM | activity change, negative = inhibition [10] -1.16% | activity change, negative = inhibition [18, 22] 1.23% | activity, negative = inhibition [12] 6.63% | Potency [2] > 9.22 µM | Potency [3] > 46 µM | outcome [4] | Potency [19] | activity change, negative = inhibition ([6]; at 57.5 µM (top of the series)) 4.04% | Potency [13] | Potency [14] | Potency [15] | Potency [16] | Potency [7]
10%: max response [6, 20]

Oc1ccc(/C=C\c2cc(O)cc(O)c2)cc1
active: Potency [9] 44.1 µM
-19.7%: max response [6, 20]
inactive: activity change, negative = inhibition [10] -2.07% [at 17.2 µM] | activity change, negative = inhibition ([18]; at 17.2 µM (top of the series)) -19.4% | activity change, negative = inhibition ([18]; at 38 µM (top of the series)) -5.74% | activity, negative = inhibition [12] -21.4% [at 17.2 µM] | outcome [4] | Potency [19] | activity change, negative = inhibition ([6]; at 25.7 µM (top of the series)) 2.61% | Potency [16] | Potency [7] | outcome [8] | outcome [17]
-17.5%: max response [6, 21]

COc1cccc(Cn2c(=O)c(-c3cn(C)c4ccccc34)nc3cnc(N4CCNCC4)nc32)c1
inactive: Potency [1] > 11.4 µM | Potency [3] > 46 µM | Potency [19] | Potency [5] | activity change, negative = inhibition ([6]; at 57.5 µM (top of the series)) 5.92% | Potency [13] | Potency [14] | Potency [15] | Potency [7] | outcome [8] | Potency [9]
active: Potency [11] 15.8 µM | Potency [16] 14.1 µM
13.9%: max response [6, 20]
20.8%: max response [6, 21]

O=C(c1cc(C(F)(F)F)cc(C(F)(F)F)c1)N1CCC2(CCCN(Cc3nccs3)C2)CC1
inactive: Potency [1] > 11.4 µM | activity change, negative = inhibition [10] -11.4% | Potency [11] | activity, negative = inhibition [12] -17.2% | Potency [3] > 46 µM | outcome [4] | Potency [19] | Potency [5] | activity change, negative = inhibition ([6]; at 57.5 µM (top of the series)) -19.9% | Potency [7] | outcome [8] | outcome [17]
17.8%: max response [6, 20]
-1.38%: max response [6, 21]
